Laboratory results taken from PMC7862700, “An all-to-all approach to the identification of sequence-specific readers for epigenetic DNA modifications on cytosine”.

How the values were obtained:
Test in all cases: DAPPL (digital affinity profiling via proximity ligation, sequencing); 10 mM Tris-HCl pH 7.5, 50 mM NaCl, 1 mM DTT, 4% glycerol, room temperature, 30 min; GST-TFs on glutathione beads, 16-mer random dsDNA library, 0.1% formaldehyde crosslink after washing; high values mean tight binding
[1] = biological target: T1, ELK1 (Homo sapiens, UniProt P19419 1-428); details: protein: recombinant; tags: N-terminal GST; dsDNA, one strand shown
T1 sequence: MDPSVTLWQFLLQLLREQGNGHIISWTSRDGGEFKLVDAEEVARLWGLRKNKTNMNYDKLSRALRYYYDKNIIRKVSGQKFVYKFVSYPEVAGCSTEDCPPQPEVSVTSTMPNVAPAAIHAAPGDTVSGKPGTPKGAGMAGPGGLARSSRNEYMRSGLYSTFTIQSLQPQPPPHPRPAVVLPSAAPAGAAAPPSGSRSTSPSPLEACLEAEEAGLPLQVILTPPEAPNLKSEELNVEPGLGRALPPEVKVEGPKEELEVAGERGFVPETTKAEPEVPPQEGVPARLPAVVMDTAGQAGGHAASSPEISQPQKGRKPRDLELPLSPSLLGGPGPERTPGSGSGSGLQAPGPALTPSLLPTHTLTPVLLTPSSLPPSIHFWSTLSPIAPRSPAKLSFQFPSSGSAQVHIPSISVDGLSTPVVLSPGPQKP
Procedure, shortened: (§1)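 After expression in yeast as GST fusions, human transcription factors were bound to glutathione beads, DNA-barcoded and mixed with a tag-only sample. The pools were incubated with 200 nmole of a 16-mer random double-stranded DNA library in Tris/NaCl/DTT/glycerol buffer (30 min, room temperature), washed and crosslinked with 0.1% formaldehyde. Proximity ligation with BsaI/T4 ligase ran for 1 h at 37 °C, before PCR amplification and sequencing on an Illumina NextSeq500. Binding signal is a hexamer's read frequency for a factor divided by its frequency for the tag-only sample.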

[2] = biological target: T2, EHF (Homo sapiens, UniProt Q9NZC4 1-300); details: protein: recombinant; tags: N-terminal GST; dsDNA, one strand shown
T2 sequence: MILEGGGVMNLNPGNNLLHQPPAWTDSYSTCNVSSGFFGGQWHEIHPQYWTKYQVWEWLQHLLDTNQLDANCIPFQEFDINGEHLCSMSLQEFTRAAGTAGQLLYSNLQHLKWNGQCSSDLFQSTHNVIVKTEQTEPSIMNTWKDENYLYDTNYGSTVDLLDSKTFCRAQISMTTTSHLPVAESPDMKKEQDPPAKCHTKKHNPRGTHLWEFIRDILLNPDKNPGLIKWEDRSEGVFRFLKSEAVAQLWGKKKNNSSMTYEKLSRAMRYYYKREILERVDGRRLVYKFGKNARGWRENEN
Procedure, shortened: as §1

[3] = biological target: SPI1 (Homo sapiens, UniProt P17947 1-270); details: protein: recombinant; tags: N-terminal GST; dsDNA, one strand shown
Procedure, shortened: as §1

[4] = biological target: T3, ELK3 (Homo sapiens, UniProt P41970 1-407); details: protein: recombinant; tags: N-terminal GST; dsDNA, one strand shown
T3 sequence: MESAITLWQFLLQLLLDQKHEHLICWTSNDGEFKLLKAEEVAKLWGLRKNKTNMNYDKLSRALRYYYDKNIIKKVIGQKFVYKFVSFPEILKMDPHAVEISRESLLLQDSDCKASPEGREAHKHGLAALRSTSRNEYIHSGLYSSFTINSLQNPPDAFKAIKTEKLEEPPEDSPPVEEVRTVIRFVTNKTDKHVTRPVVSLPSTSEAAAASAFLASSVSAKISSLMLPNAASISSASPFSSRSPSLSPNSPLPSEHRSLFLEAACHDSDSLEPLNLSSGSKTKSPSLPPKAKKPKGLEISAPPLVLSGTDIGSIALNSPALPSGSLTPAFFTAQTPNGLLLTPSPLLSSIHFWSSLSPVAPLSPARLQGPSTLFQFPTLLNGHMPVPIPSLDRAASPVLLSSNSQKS
Procedure, shortened: as §1

[5] = biological target: HSF1 (Homo sapiens, UniProt Q00613 1-529); details: protein: recombinant; tags: N-terminal GST; chain copies: 3; dsDNA, one strand shown
Procedure, shortened: as §1

[6] = biological target: T4, ETV2 (Homo sapiens, UniProt O00321 1-342); details: protein: recombinant; tags: N-terminal GST; dsDNA, one strand shown
T4 sequence: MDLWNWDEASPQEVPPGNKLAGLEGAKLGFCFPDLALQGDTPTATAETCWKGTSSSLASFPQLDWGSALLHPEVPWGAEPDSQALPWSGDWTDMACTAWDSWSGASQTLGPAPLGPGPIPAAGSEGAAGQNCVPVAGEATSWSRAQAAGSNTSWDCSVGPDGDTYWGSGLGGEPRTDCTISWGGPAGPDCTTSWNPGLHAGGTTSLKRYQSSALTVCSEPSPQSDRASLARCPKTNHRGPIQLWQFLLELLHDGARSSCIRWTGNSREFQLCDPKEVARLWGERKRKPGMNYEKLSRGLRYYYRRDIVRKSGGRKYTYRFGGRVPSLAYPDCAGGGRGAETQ
Procedure, shortened: as §1

[7] = biological target: T5, ELF3 (Homo sapiens, UniProt P78545 1-371); details: protein: recombinant; tags: N-terminal GST; dsDNA, one strand shown
T5 sequence: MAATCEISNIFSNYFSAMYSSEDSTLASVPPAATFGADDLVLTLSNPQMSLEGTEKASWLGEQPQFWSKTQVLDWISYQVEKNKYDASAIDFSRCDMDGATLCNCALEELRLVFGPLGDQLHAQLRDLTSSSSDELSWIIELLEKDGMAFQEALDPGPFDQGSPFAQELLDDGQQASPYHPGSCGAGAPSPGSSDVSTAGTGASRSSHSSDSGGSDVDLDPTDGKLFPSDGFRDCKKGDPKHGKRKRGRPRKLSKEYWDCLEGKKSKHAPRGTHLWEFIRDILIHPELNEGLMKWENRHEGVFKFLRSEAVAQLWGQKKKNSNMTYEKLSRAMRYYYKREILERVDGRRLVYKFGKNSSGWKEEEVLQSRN
Procedure, shortened: as §1

[8] = biological target: CRX (Homo sapiens, UniProt O43186 1-299); details: protein: recombinant; tags: N-terminal GST; dsDNA, one strand shown
Procedure, shortened: as §1

[9] = biological target: T6, SPDEF (Homo sapiens, UniProt O95238 1-335); details: protein: recombinant; tags: N-terminal GST; dsDNA, one strand shown
T6 sequence: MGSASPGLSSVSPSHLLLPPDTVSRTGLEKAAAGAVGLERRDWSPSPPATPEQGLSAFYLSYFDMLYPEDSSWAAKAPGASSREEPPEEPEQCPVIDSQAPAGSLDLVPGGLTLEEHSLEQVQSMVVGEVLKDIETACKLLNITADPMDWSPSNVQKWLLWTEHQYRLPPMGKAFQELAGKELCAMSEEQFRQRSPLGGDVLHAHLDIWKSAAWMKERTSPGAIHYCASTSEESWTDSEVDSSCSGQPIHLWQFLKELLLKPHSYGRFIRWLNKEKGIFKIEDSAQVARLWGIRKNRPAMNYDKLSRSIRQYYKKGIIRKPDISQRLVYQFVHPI
Procedure, shortened: as §1

[10] = biological target: T7, ETV3L (Homo sapiens, UniProt Q6ZN32 1-361); details: protein: recombinant; tags: N-terminal GST; dsDNA, one strand shown
T7 sequence: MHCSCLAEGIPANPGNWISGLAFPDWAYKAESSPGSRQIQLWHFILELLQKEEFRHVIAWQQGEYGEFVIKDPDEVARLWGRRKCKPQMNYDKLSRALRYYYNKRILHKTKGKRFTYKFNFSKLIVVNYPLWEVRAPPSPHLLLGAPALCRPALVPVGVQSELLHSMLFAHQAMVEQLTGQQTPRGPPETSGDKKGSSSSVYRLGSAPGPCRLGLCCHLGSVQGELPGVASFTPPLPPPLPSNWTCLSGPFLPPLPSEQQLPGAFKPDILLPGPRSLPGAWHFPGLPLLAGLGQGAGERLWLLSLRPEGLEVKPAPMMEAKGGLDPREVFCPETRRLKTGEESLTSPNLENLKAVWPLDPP
Procedure, shortened: as §1

[11] = biological target: T8, ETV7 (Homo sapiens, UniProt Q9Y603 1-341); details: protein: recombinant; tags: N-terminal GST; dsDNA, one strand shown
T8 sequence: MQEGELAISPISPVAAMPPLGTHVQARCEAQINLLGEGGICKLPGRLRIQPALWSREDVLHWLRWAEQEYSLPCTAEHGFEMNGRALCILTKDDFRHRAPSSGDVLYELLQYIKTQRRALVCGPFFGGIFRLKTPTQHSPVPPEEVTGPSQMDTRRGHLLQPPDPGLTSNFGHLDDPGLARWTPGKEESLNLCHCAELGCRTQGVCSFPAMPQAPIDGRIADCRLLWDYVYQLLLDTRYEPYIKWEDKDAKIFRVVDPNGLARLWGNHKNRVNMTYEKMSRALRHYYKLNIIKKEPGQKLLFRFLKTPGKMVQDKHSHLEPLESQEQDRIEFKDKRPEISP
Procedure, shortened: as §1

Sequence of HSF1 (Q00613 whole entry): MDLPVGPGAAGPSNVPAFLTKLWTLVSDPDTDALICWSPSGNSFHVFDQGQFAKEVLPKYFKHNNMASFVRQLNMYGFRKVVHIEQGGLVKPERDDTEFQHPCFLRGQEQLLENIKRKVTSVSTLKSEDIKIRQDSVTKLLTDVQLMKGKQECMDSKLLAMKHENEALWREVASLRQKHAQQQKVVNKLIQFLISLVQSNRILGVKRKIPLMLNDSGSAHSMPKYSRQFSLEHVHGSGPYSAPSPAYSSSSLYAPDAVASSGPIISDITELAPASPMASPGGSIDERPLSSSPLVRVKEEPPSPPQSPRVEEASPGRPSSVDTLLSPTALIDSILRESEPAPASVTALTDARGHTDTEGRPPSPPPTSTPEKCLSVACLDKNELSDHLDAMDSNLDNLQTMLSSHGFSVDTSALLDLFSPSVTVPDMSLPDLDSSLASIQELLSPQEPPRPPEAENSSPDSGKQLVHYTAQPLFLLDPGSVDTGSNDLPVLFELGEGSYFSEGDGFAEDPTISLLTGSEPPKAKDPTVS
Sequence of CRX (O43186 whole entry): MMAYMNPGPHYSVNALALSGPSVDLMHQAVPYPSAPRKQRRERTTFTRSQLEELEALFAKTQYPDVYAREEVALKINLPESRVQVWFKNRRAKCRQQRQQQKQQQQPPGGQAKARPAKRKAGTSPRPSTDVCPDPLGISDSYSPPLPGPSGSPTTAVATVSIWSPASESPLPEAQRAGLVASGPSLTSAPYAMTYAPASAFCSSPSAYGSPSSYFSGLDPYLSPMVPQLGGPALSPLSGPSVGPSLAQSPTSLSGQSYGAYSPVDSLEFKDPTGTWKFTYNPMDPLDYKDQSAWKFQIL

**Q.** What does the source list for AGAATG?
**A.** binding signal [1]: 1.01 fold enrichment (6-mer frequency, TF over GST control); binding signal [2]: 1.02 fold enrichment (6-mer frequency, TF over GST control); binding signal [3]: 1.01 fold enrichment (6-mer frequency, TF over GST control); binding signal [4]: 1.01 fold enrichment (6-mer frequency, TF over GST control); binding signal [5]: 2.08 fold enrichment (6-mer frequency, TF over GST control); binding signal [6]: 1.01 fold enrichment (6-mer frequency, TF over GST control); binding signal [7]: 1.05 fold enrichment (6-mer frequency, TF over GST control); binding signal [8]: 1.09 fold enrichment (6-mer frequency, TF over GST control)

**Q.** CAGATA was tested. Which binding signal [5] did it give?
**A.** 1.12 fold enrichment (6-mer frequency, TF over GST control)

**Q.** What about the binding signal [8] of the same sequence?
**A.** 1.17 fold enrichment (6-mer frequency, TF over GST control)

**Q.** How did the binding signal [5] turn out when CGTCGA was run?
**A.** 1.06 fold enrichment (6-mer frequency, TF over GST control)

**Q.** And the binding signal [6]?
**A.** 1.01 fold enrichment (6-mer frequency, TF over GST control)

**Q.** What about the binding signal [9] of the same sequence?
**A.** 1.02 fold enrichment (6-mer frequency, TF over GST control)

**Q.** Which binding signal [4] does the source give for ATCAAG here?
**A.** 1.04 fold enrichment (6-mer frequency, TF over GST control)

**Q.** What about the binding signal [5] of the same sequence?
**A.** 1.03 fold enrichment (6-mer frequency, TF over GST control)

**Q.** And the binding signal [6]?
**A.** 1.17 fold enrichment (6-mer frequency, TF over GST control)

**Q.** And the binding signal [8]?
**A.** 1.19 fold enrichment (6-mer frequency, TF over GST control)

**Q.** What about the binding signal [10] of the same sequence?
**A.** 1.06 fold enrichment (6-mer frequency, TF over GST control)

**Q.** And the binding signal [9]?
**A.** 1.01 fold enrichment (6-mer frequency, TF over GST control)

**Q.** For AGCATA, which binding signal [5] is on record?
**A.** 1.04 fold enrichment (6-mer frequency, TF over GST control)

**Q.** And the binding signal [7]?
**A.** 1.01 fold enrichment (6-mer frequency, TF over GST control)

**Q.** What about the binding signal [11] of the same sequence?
**A.** 1.01 fold enrichment (6-mer frequency, TF over GST control)

**Q.** How did the binding signal [5] turn out when GATTAG was run?
**A.** 2.22 fold enrichment (6-mer frequency, TF over GST control)

**Q.** And the binding signal [8]?
**A.** 3.62 fold enrichment (6-mer frequency, TF over GST control)

**Q.** AGAGAT was tested. Which binding signal [5] did it give?
**A.** 1.16 fold enrichment (6-mer frequency, TF over GST control)

**Q.** What about the binding signal [8] of the same sequence?
**A.** 1.38 fold enrichment (6-mer frequency, TF over GST control)

**Q.** For AGAAAG, which binding signal [5] is on record?
**A.** 1.87 fold enrichment (6-mer frequency, TF over GST control)

**Q.** What about the binding signal [8] of the same sequence?
**A.** 1.01 fold enrichment (6-mer frequency, TF over GST control)

**Q.** GTAGAA was tested. Which binding signal [3] did it give?
**A.** 1.01 fold enrichment (6-mer frequency, TF over GST control)

**Q.** And the binding signal [5]?
**A.** 1.47 fold enrichment (6-mer frequency, TF over GST control)

**Q.** What about the binding signal [7] of the same sequence?
**A.** 1.06 fold enrichment (6-mer frequency, TF over GST control)

**Q.** TTAGAC was tested. Which binding signal [5] did it give?
**A.** 1.1 fold enrichment (6-mer frequency, TF over GST control)

**Q.** And the binding signal [8]?
**A.** 1.44 fold enrichment (6-mer frequency, TF over GST control)

**Q.** Which binding signal [5] does the source give for ACCAGA here?
**A.** 1.55 fold enrichment (6-mer frequency, TF over GST control)

**Q.** What about the binding signal [6] of the same sequence?
**A.** 1.01 fold enrichment (6-mer frequency, TF over GST control)

**Q.** What about the binding signal [8] of the same sequence?
**A.** 1.06 fold enrichment (6-mer frequency, TF over GST control)

**Q.** What does the source list for TCAAGA?
**A.** binding signal [5]: 1.12 fold enrichment (6-mer frequency, TF over GST control); binding signal [8]: 1.03 fold enrichment (6-mer frequency, TF over GST control)
